# About 79,000 compounds went through this panel and 15% of them were active in at least one assay; those are over-represented in the sample as a whole. Unmarked numbers belong to inactive results. Activity calls are given as the source filed them. Cut-off read from the data, not from the text of the source: active = growth inhibition above about 70%; inactive = the rest.
# Legend:
# [1] = NCI Yeast Anticancer Drug Screen. Data for the rad50 strain (AID 155);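 note: 0% = growth of vehicle-only cultures of the same strain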; conditions: S. cerevisiae rad50 strain growth inhibition, active compounds read high
# Method in brief: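 DNA repair mutant yeast, compound exposure, growth read-out; inhibition is taken relative to vehicle.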
# [2] = NCI Yeast Anticancer Drug Screen. Data for the mec2-1 strain (AID 157); conditions: S. cerevisiae mec2-1 strain, active compounds read high
# Method in brief: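 Test agents were screened against the mec2-1 yeast strain, with defined DNA repair or cell cycle alteration. Growth was scored as inhibition against vehicle-only controls.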
# [3] = NCI Yeast Anticancer Drug Screen. Data for the sgs1 mgt1 strain (AID 161);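 note: 0% = growth of cultures given vehicle only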; conditions: S. cerevisiae sgs1 mgt1 strain, active compounds read high
# Method in brief: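 Read-out: growth inhibition vs vehicle controls. Cells: mutant yeast strain deficient in DNA damage repair.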
# [4] = NCI Yeast Anticancer Drug Screen. Data for the cln2 rad14 strain (AID 165);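 note: 0% = growth equal to vehicle treated cultures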; conditions: S. cerevisiae cln2 rad14 strain, active compounds read high
# Method in brief: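 Growth of compound-exposed yeast (cln2 rad14 genotype) measured and expressed as inhibition relative to vehicle.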
# [5] = NCI Yeast Anticancer Drug Screen. Data for the bub3 strain (AID 167); conditions: S. cerevisiae bub3 mutant strain, active compounds read high
# Method in brief: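 In this screen, a yeast mutant lacking normal mitotic checkpoint function is challenged with compound. Relative growth versus vehicle gives the inhibition value.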
# [6] = NCI Yeast Anticancer Drug Screen. Data for the mlh1 rad18 strain (AID 175); conditions: S. cerevisiae mlh1 rad18 strain growth inhibition, active compounds read high
# Method in brief: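 In this whole-cell yeast screen, a strain with altered DNA damage repair is challenged with compound, and its growth is measured against matched vehicle-treated controls.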
# [7] = at 5.0 µM (retest, dose inferred, filed as 0.5)
# [8] = at 50.0 µM (retest, dose inferred, filed as 5.0)
Compound,"growth inhibition [1, 7]","growth inhibition [1, 8]",growth inhibition ([1]; at 50.0 µM),"growth inhibition [2, 7]","growth inhibition [2, 8]",growth inhibition ([2]; at 50.0 µM),"growth inhibition [3, 7]","growth inhibition [3, 8]",growth inhibition ([3]; at 50.0 µM),"growth inhibition [4, 7]","growth inhibition [4, 8]",growth inhibition ([4]; at 50.0 µM),"growth inhibition [5, 7]","growth inhibition [5, 8]",growth inhibition ([5]; at 50.0 µM),"growth inhibition [6, 7]","growth inhibition [6, 8]",growth inhibition ([6]; at 50.0 µM)
CC(C)(C)N1C(=O)C(Cl)(C#N)C1c1ccccc1 (stereo not given),7%,25%,43.5%,-4%,8%,26.6%,-3%,27%,73.5% (active),9%,11%,19.9%,-1%,0%,-6.3%,-11%,26%,72.5% (active)
NNC(=O)c1ccccc1SSc1ccccc1C(=O)NN,82% (active),99% (active),99.3% (active),81% (active),99% (active),99.7% (active),74% (active),99% (active),99.7% (active),51%,99% (active),98.7% (active),98% (active),99% (active),99.1% (active),71% (active),99% (active),99.4% (active)
[O-]c1c2cc(-[n+]3c(-c4ccccc4)cc(-c4ccccc4)cc3-c3ccccc3)cc1CO[C@@H](c1ccccc1)[C@H](c1ccccc1)OCc1cccc(n1)CO[C@@H](c1ccccc1)[C@H](c1ccccc1)OC2,98% (active),96% (active),87.2% (active),98% (active),98% (active),90.8% (active),100% (active),98% (active),90.5% (active),97% (active),98% (active),90.2% (active),99% (active),99% (active),89.3% (active),98% (active),97% (active),86.7% (active)
O=C(CCN1CCOCC1)c1ccc(Oc2ccc(F)cc2)cc1,65%,87% (active),67.2%,64%,95% (active),77% (active),80% (active),95% (active),85.2% (active),64%,66%,78.1% (active),88% (active),98% (active),85.4% (active),74% (active),90% (active),88% (active)
CCCN(CCC)C(=O)C(C)C,1%,-1%,9.95%,2%,-4%,-5.6%,-1%,-7%,-5.3%,0%,-4%,32.5%,-2%,-2%,-13.1%,3%,-3%,16.1%
